# Experimental data reported in PubChem BioAssay (NCATS).
# Results filed as inconclusive are left out. Entries that show only a call come without a potency. Values without a mark were called inactive. Calls of active or inactive are those of the source. Calls come from the whole dose curve; as a rule, active = well fitted inhibition curve with a large enough effect; inconclusive = small, poorly fitted or top-dose-only effect; inactive = flat fitted curve, though single readings scatter.
# Experiment: Primary qHTS for inhibitors of nuclear receptor binding SET domain protein 2 (NSD2) in an isogenic RCH-ACV NSD2 p.E1099K mutant (9B) (AID 1645876); note: nearly all actives have a fitted effect of over 70% in size
# Details: RCH-ACV (leukaemia line) NSD2 E1099K (9B) viability, CellTiter-Glo, 72 h; series mostly up to 44.9 µM
SMILES,Potency,"activity change, negative = viability loss",outcome
C[C@H](O)[C@H](O)/C=C/c1cccc(O)c1CO,inactive,–,–
O=C(O)/C=C/c1ccc(O)c(O[C@@H]2O[C@H](CO)[C@@H](O)[C@H](O)[C@H]2O)c1,inactive,–,–
C[C@@H]1O[C@@H](O[C@H]2[C@H](OC(=O)[C@]34CCC(C)(C)C[C@H]3C3=CCC5[C@@]6(C)CC[C@H](O[C@@H]7O[C@H](C(=O)O)[C@@H](O)[C@H](O)[C@H]7O[C@@H]7O[C@H](CO)[C@H](O)[C@H](O)[C@H]7O)[C@@](C)(C=O)C6CC[C@@]5(C)[C@]3(C)C[C@H]4O)O[C@H](C)[C@H](O[C@@H]3O[C@H](C)[C@H](O)[C@H](O)[C@H]3O)[C@@H]2O)[C@H](O)[C@H](O)[C@H]1O[C@@H]1OC[C@@H](O)[C@H](O[C@@H]2O[C@H](CO)[C@@H](O)[C@H](O)[C@H]2O)[C@H]1O (some centres not stated),–,-94% [at 4.96 µM],–
C[C@@H]1O[C@@H](O[C@@H]2[C@@H](O)[C@@H](O[C@]3(CO)O[C@H](CO)[C@@H](O)[C@@H]3OC(=O)/C=C/c3ccc(O)cc3)O[C@H](CO)[C@H]2OC(=O)/C=C/c2ccc(O)cc2)[C@H](O)[C@H](O)[C@H]1O[C@@H]1O[C@@H](C)[C@H](O[C@@H]2OC[C@](O)(CO)[C@H]2O)[C@@H](O)[C@H]1O,–,–,inactive [at 9.23 µM]
C=C(CO)C12OC1C1(C)C(=CC2=O)C(O)C(O)CC1C (configuration not stated),inactive,–,–
COC(=O)CC(O)CC(O)/C=C/c1c(C)ccc2c1C(O)CC(C)C2 (configuration not stated),inactive,–,–
COc1c2c(c(CO)c3c1C(=O)OC3)OC1(C)CCC3(O)C(C)(C)OC(=O)CCC3(C)C1C2 (configuration not stated),inactive,–,–
